± gives the standard deviation of the averaged measurements.
How the values were obtained:
Details in all cases: concentration: 10 µM; 24 h
[1] = system: HCC1569; test: cell number relative to DMSO (% of DMSO); higher = more cells (less growth inhibition / toxicity)
Outline: (§1)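 H1.0 nuclear intensity or cell number is expressed as percent of the plate control, with the median of replicates taken. HCC1569 and TDF cells were treated with compounds at 10 µM for 24 h at 37 °C, in triplicate, then fixed and immunostained for H1.0 with DAPI as a nuclear stain. HCC1569 values were smoothed to correct for positional effects.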

[2] = system: TDF; test: as above
Outline: as §1

[3] = system: TDF; test: H1.0 immunofluorescence intensity relative to DMSO (% of DMSO); higher = stronger H1.0 induction, active = 120 or more
Outline: as §1

[4] = system: HCC1569; test: H1.0 immunofluorescence intensity relative to DMSO (% of DMSO); higher = stronger H1.0 induction, active = 140 or more
Outline: as §1
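Throughout, for H1.0 immunofluorescence intensity relative to DMSO: TDF is a line of transformed human dermal fibroblasts of mesenchymal origin.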
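Throughout, for cell number relative to DMSO: TDF denotes transformed human dermal fibroblasts of mesenchymal origin.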

| Compound | cell number [1] | cell number [2] | H1.0 immunofluorescence intensity [3] | H1.0 immunofluorescence intensity [4] |
| --- | --- | --- | --- | --- |
| COc1cc(C(O)C(=O)O)ccc1O (racemic) | 105 | 109 | 89.5 (inactive) | 91.2 (inactive) |
| CCCCCC(O)C=CC=CCC=CCC=CCCCC(=O)O (stereo not given) | 103 | 100 | 96.7 (inactive) | 99.7 (inactive) |
| Cc1cc2ncc(-c3ccccc3)nc2cc1C | 100 | 97.9 | 96 (inactive) | 112 (inactive) |
| Cl.NCCCC(N)(C(=O)O)C(F)F (racemic) [DL-alpha-Difluoromethylornithine hydrochloride] | 98.5 | 111 | 94.3 (inactive) | 92.7 (inactive) |
| CC1(C2CCCC2)Cc2cc(OCC(=O)O)c(Cl)c(Cl)c2C1=O (stereo not given) | 103 | 107 | 91.9 (inactive) | 84.5 (inactive) |
| CCCCCCCCCCCC1=C(O)C(=O)C=C(O)C1=O [Embelin] | 98.8 | 97.1 | 97.6 (inactive) | 87.3 (inactive) |
| CCCCCCCCC=CCCCCCCCCOCC(COP(=O)([O-])OCC[N+](C)(C)C)OC(C)=O (stereo not given) | 101 | 114 | 94 (inactive) | 98.3 (inactive) |
| CC(C)NCC(O)COc1ccc(CC(N)=O)cc1 (racemic) | 109 | 101 | 93.8 (inactive) | 88.2 (inactive) |
| COc1cc(CNC(=O)CCCCC=CC(C)C)ccc1O [Capsaicin] | 99 ± 1.3 | 99.2 ± 2.3 | 93.8 (inactive) | 95.8 (inactive) |
| O=c1cc(-c2cccc3c2Sc2ccccc2S3)oc(N2CCOCC2)c1 | 83.2 | 97.9 | 94.5 (inactive) | 145 (active) |

From the supplement of paper PMC7156485
